Test system: Vero E6 infected with SARS-CoV-2
Assay: inhibition of SARS-CoV-2 cytopathic effect; higher = more antiviral protection, active = above 15
Conditions: 48 h

Measured: inhibition of SARS-CoV-2 cytopathic effect

CCN[C@H]1C[C@H](C)S(=O)(=O)c2sc(S(N)(=O)=O)cc21 [dorzolamide]
inactive: 1 nM -0.7% | 8.33 nM -3.23% | 100 nM -4.56% | 833.33 nM -1.92% | 10000 nM -1.06%

COc1ccccc1OCC(O)CN1CCN(CC(=O)Nc2c(C)cccc2C)CC1 (stereo not given) [ranolazine]
inactive: 1 nM 0.1% | 8.33 nM -0.38% | 100 nM -2.33% | 833.33 nM 0.17% | 10000 nM -0.73%

CC(CNC1CCCCC1)OC(=O)c1ccccc1 (stereo not given) [hexylcaine]
inactive: 1 nM 2.92% | 8.33 nM -0.38% | 100 nM -0.1% | 833.33 nM -11% | 10000 nM -2.93%

CC/C(=C(/c1ccc(OCCN(C)C)cc1)c1cccc(O)c1)c1ccccc1 [droloxifene]
active: 10000 nM 34.5%
inactive: 1 nM 0.66% | 8.33 nM -1.2% | 100 nM 1.69% | 833.33 nM 0.64%

OC[C@H]1O[C@@H](Oc2cc3c(O)cc(O)cc3[o+]c2-c2ccc(O)c(O)c2)[C@H](O)[C@@H](O)[C@@H]1O [kuromanin]
inactive: 1 nM -0.56% | 8.33 nM 0.72% | 100 nM -0.34% | 833.33 nM -2.36% | 10000 nM -4.26%

C[C@]12CCC(=O)C=C1CC[C@@H]1[C@@H]2[C@@H](O)C[C@@]2(C)[C@H]1CC[C@]2(O)C(=O)COC(=O)CCC(=O)O [hydrocortisone-hemisuccinate]
inactive: 1 nM -3.36% | 8.33 nM -5.52% | 100 nM -5.26% | 833.33 nM -3.7% | 10000 nM -4.67%

COc1ccc(C2CNC(=O)C2)cc1OC1CCCC1 (stereo not given) [rolipram]
inactive: 1 nM 0.987% | 8.33 nM 0.267% | 100 nM -1.59% | 833.33 nM -0.223% | 10000 nM -5.08%

CCc1cc(C(N)=S)ccn1 [ethionamide]
inactive: 1 nM -1.54% | 8.33 nM 0.54% | 100 nM -0.38% | 833.33 nM -1.73% | 10000 nM 2.79%

O=C1OC2(c3ccccc31)c1cc(I)c(O)c(I)c1Oc1c2cc(I)c(O)c1I [erythrosine]
inactive: 1 nM -2.4% | 8.33 nM -1.04% | 100 nM -2.6% | 833.33 nM -4.79% | 10000 nM -12.8%

N#Cc1ccc(Cn2cncc2CN2CCN(c3cccc(Cl)c3)C(=O)C2)cc1
inactive: 1 nM 3.21% | 8.33 nM 3.01% | 100 nM 0.11% | 833.33 nM -2.48% | 10000 nM -1.12%

NCCCCCNCC12CC3CC(CC(C3)C1)C2
inactive: 1 nM 2.39% | 8.33 nM 1.74% | 100 nM 0.57% | 833.33 nM 2.97% | 10000 nM -1.44%

C[C@]12CC[C@@H]3c4ccc(O)cc4CC[C@H]3[C@@H]1CC[C@@H]2O [estradiol]
inactive: 1 nM 1.43% | 8.33 nM 2.24% | 100 nM -0.69% | 833.33 nM -2.04% | 10000 nM -1.69%

C[C@@H]1O[C@@H](OC[C@H]2O[C@@H](Oc3c(-c4ccc(O)c(O)c4)oc4cc(O)cc(O)c4c3=O)[C@H](O)[C@@H](O)[C@@H]2O)[C@H](O)[C@H](O)[C@H]1O [rutin]
inactive: 1 nM 1.54% | 8.33 nM 1.59% | 100 nM 5.75% | 833.33 nM 0.96% | 10000 nM -5.92%

CCCCC(=O)O[C@H]1CC[C@H]2[C@@H]3CCc4cc(O)ccc4[C@H]3CC[C@]12C
inactive: 1 nM -0.93% | 8.33 nM 0.74% | 100 nM -1.48% | 833.33 nM -1.92% | 10000 nM -0.83%

Cc1ccc(S(N)(=O)=O)cc1 [para-toluenesulfonamide]
inactive: 1 nM 3.73% | 8.33 nM 1.88% | 100 nM 1.14% | 833.33 nM 0.12% | 10000 nM -5.38%

CNCC[C@H](Oc1cccc2ccccc12)c1cccs1 [duloxetine]
inactive: 1 nM -2.53% | 8.33 nM -0.71% | 100 nM 0.92% | 833.33 nM -2.04% | 10000 nM -6.87%

O=C(NCc1ccc2c(c1)OCO2)c1c(Cl)cccc1Cl [alda-1]
inactive: 1 nM -2.37% | 8.33 nM 0.82% | 100 nM -2.66% | 833.33 nM -5.92% | 10000 nM -3.23%

C=CCNC1=C2C[C@@H](C)C[C@H](OC)[C@H](O)[C@@H](C)/C=C(\C)[C@H](OC(N)=O)[C@@H](OC)/C=C\C=C(/C)C(=O)NC(=CC1=O)C2=O [tanespimycin]
inactive: 1 nM -1.35% | 8.33 nM -0.13% | 100 nM -4.27% | 833.33 nM -0.63% | 10000 nM 3.92%

From the supplement of paper PMC13380429
